Only some compounds are listed: those with a hit (about 0.32% of all), similar ones and a draw of the others.
SNCA viab count: reduces viability of HEK-293 SNCA reporter cells; HEK-293-SNCA-luc viability, GF-AFC fluorescence, 24 h; Potency, µM (series often up to 57.1 µM), hits mostly cytotoxic; 150,000 tested, 0.12% active; AID 1671193; further: nearly all actives have a fitted effect of over 30% in size
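Cytotoxicity counterscreen: after 24 h compound treatment of genome-edited SNCA-luciferase HEK-293 cells, live-cell protease substrate GF-AFC read by fluorescence after 30 min; activity scaled between DMSO (0%) and medium-only (-100%), curves Hill-fitted.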
SNCA expr inhib: SNCA gene expression inhibition; 140,000 tested, 0.17% active; HEK-293 SNCA-luciferase knock-in, luminescence, 24 h; Potency, µM (top dose mostly 57.2 µM), most hits filed as inhibitors; further: nearly all actives have a fitted effect of over 45% in size
GPT2 inh: blocks human glutamate pyruvate transaminase 2. Q8TD30. Recombinant GPT2, coupled pyruvate oxidase/HRP Amplex Red fluorescence. Potency, µM (highest dose often 57.7 µM), usual class: inhibitors. 100,000 tested, 0.25% active; further: nearly all actives have a fitted effect of over 60% in size
Target sequence (Q8TD30 whole entry, looked up): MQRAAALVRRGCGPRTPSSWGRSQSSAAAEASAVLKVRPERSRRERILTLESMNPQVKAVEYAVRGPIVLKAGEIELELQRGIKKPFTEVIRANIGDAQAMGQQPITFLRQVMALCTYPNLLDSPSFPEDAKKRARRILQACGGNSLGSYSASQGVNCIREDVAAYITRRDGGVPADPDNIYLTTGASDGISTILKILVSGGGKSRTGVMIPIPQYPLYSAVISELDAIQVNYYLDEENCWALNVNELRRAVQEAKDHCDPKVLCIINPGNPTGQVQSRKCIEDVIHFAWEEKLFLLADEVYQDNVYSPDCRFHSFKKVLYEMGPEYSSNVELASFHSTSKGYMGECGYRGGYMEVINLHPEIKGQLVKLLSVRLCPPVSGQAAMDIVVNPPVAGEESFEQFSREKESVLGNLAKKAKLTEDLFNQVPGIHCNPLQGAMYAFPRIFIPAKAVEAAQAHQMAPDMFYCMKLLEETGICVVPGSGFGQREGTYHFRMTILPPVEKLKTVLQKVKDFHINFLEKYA
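Inhibition is scored from Amplex Red fluorescence generated when pyruvate oxidase and HRP act on pyruvate released by GPT2. Reactions contain 10ng/uL enzyme, 250uM a-KG and 2mM L-alanine and run 30 min at room temperature.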
A number is an active result; n = inactive; u = inconclusive; x = no result shown; ! = not confirmed by another sample; [ ] = dose if it differs, or a comment. The call rests on the fitted dose curve; in most records, active means well fitted curve in the direction sought with a large enough effect; inconclusive means small, poorly fitted or top-dose-only effect, or another doubt; inactive means no such curve, though single readings can be large; an effect the other way counts as inactive or inconclusive.

SMILES	SNCA viab count	SNCA expr inhib	GPT2 inh
Cc1cccc(NC(=O)CN2C(=O)C(c3ccccc3)=NC23CCCC3)c1C	n[12.5 µM]	16µM	n
O=C(NCC(=O)N1CCC(c2ccccc2)CC1)c1cccc(-c2ccsc2)c1	n[12.5 µM]	n	n
Cc1ccc(-n2ncc3c(N4CCCCCC4)ncnc32)cc1	n	2.2µM	x
CCOC(=O)Nc1ccc(NCc2ccc(F)cc2)nc1N	n	n	10µM!
O=C1CC2(CCN(C(=O)C3CCCN3C(=O)Cc3cccc(Cl)c3)CC2)Oc2ccccc2N1 (configuration not stated)	n	n	n
CC(Oc1ccccc1Cl)C(=O)N1CCN(CCc2ccccn2)CC1 (configuration not stated)	n	n	x
Cc1nn2c(c1-c1ccccc1N1CCCC1)N(C(=O)c1cc3ccccc3n1C)CCC2	u	u	n
COc1cccc(CNC(=O)C2CCCN(c3nccc(Nc4ccccc4OC)n3)C2)c1 (configuration not stated)	n[12.5 µM]	n	n
CN1N=C(N)c2cn([C@@H]3O[C@H](COP(=O)(O)O)[C@@H](O)[C@@H]3O)c3ncnc1c23	u	u	13.7µM
Cc1cccc(NC(=O)Cn2c(N3CCc4ccccc4C3)nc(C)cc2=O)c1	n	u	n
CS(=O)(=O)N1CCC(Cc2ccc(C(=O)NCCc3ccccc3)cc2)CC1	n	n	n
CC1(C)CCC2=C(O1)c1ccccc1C(=O)C2=O	u	u	3.4µM!
COCCNC[C@@H]1C=C(C)[C@H](Cc2nnc(-c3ccc(OC)cc3)o2)C[C@H]1C(C)C	32µM	u	u
COc1ccc(F)cc1-c1cccc(C(=O)NCCNC(=O)C2CCCC2)c1	n[12.5 µM]	u	n
CCc1nn(CC(=O)NCCCc2ccccc2)c(=O)c2cc3ccccc3n12	n	28.2µM	x
CCC(CC)C(=O)NC[C@@H]1C=C(C)[C@H](Cc2nc3ccccc3n2C)C[C@H]1C(C)C	u	u	n
CCOC(=O)[C@H](CCc1ccccc1)N[C@@H](C)C(=O)N1CCC[C@H]1C(=O)O	n	n	n
O=C(NC1CCCC1)C1CCCCN1Cc1ccc(-c2ccsc2)cc1 (configuration not stated)	n	n	n
Cc1ccccc1CN1Cc2nc(Nc3ccccc3)ccc2OCC1=O	u	n	n
COc1ccc(Cn2c(=O)c(C(=O)NCc3cccc(Cl)c3)nc3cccnc32)cc1	n	n	n
Fc1ccc(-n2ncc3c(N4CCCCCC4)ncnc32)cc1	n	n	x
Cc1cccc(-n2ncc(C(=O)Nc3ccc4c(c3)OCO4)c2C2CCN(C(=O)OC(C)(C)C)CC2)c1	u	n	x
O=c1[nH]c(N2CCOCC2)nc2c1CCN(Cc1cccc(C(F)(F)F)c1)CC2	n	n	n
O=[S+]([O-])(NC1CCN(Cc2ccc(-c3ccsc3)cc2)C1)c1cccc(C(F)(F)F)c1 (configuration not stated)	n	u	n
Cc1ccc(-c2noc(-c3ccc(N4CCCCC4)c([N+](=O)[O-])c3)n2)cc1	n	n	x
SMILES	SNCA viab count	SNCA expr inhib	GPT2 inh
C=CCn1c(=O)c2cnc(Nc3ccc(N4CCN(C)CC4)cc3)nc2n1-c1cccc(C(C)(C)O)n1	u	0.48µM	n
COc1cccc2c1C(=O)c1c(O)c3c(c(O)c1C2=O)C[C@@](O)(C(=O)CO)C[C@H]3O[C@H]1C[C@H](N)[C@H](O)[C@H](C)O1	u	u	n
COc1ccc(CC(=O)N2CCCC(C(=O)N3CCC(c4ccccc4)CC3)C2)cc1 (configuration not stated)	n	n	n
CCOC(=O)c1cc(-c2ccc(C)cc2)n(CCC(=O)Nc2nc3c(C)cccc3s2)c1C	n	14µM	x
Oc1cc(O)cc(/C=C/c2ccc(O)c(O)c2)c1	n	u	6.3µM
Cc1cnc(Nc2ccc(N3CCN(C)CC3)cc2)nc1Nc1cccc(S(=O)(=O)NC(C)(C)C)c1	u	n	19µM
O=C(Nc1cc2ccc(O)cc2oc1=O)c1ccc(F)cc1	n	2µM	x
C=CC(=O)Nc1cccc(Sc2nc(Nc3ccc(N4CCN(C)CC4)cc3)ncc2Cl)c1	u	n	n
CC1=C[C@@H](CNC(=O)c2cnccn2)[C@H](C(C)C)C[C@H]1Cc1nc2ccc(C)cc2[nH]1	39.8µM	n	n
CCCNc1cc(N2CCC(CCC(=O)Nc3cccc(C)c3)CC2)ncn1	n	2µM	u
Cc1cc(S(=O)(=O)N2CCC3(CCC(=O)N(Cc4ccccc4)CC3)CC2)ccc1F	n	n	n
CSc1ccc(-c2cccc(C(=O)NCCNC(=O)N(C)C)c2)cc1	n[12.5 µM]	n	n
CC(C)C[C@@H](C=O)NC(=O)[C@H](CC(C)C)NC(=O)[C@H](CC(C)C)NC(=O)OCc1ccccc1	u	0.607µM	n
CC1=C[C@@H](CNC(=O)c2cnccn2)[C@H](C(C)C)C[C@H]1Cc1nc2ccc(F)cc2[nH]1	u	n	n
COc1ccccc1CNC(=O)CNC(=O)c1cccc(-c2ccc(C(F)(F)F)cc2)c1	n[12.5 µM]	n	n
O=C(Nc1ccccc1)c1nc2c(o1)CCN(Cc1cccs1)CC2	n	11µM	n
O=S(=O)(c1ccccc1)c1nc(-c2cccs2)oc1N1CCCCC1	n	n	x
C=C(C)C(=O)OC1CC2(C)OC(=CC2=O)C(=C)CC2OC(=O)C(=C)C12 (configuration not stated)	12µM	x	u
COc1ccc(F)cc1-c1cccc(C(=O)NCCN[S+](=O)([O-])CCC(F)(F)F)c1	u	n	n
COc1ccc(-c2ccccc2C=O)cc1	n	n	n
O=C(CSCc1ccc(F)cc1)N1CCc2c([nH]c3ccccc23)C1c1ccccc1 (configuration not stated)	n	u	x
c1ccc(-c2ccc(N3CC[C@@]4(CCCNC4)C3)cc2)cc1	n	n	x
COc1ccccc1N1CCN(S(=O)(=O)c2c(C)sc3ncn(CC(=O)Nc4ccccc4F)c(=O)c23)CC1	n	2.51µM	x
CC1=C[C@@H](CNC(=O)c2ccccc2)[C@H](C(C)C)C[C@H]1Cc1nc2ccccc2n1C	11.2µM	u	n
Cc1ccc2nc([C@H]3CCN(Cc4ccccn4)C3)[nH]c2c1	n	n	u
SMILES	SNCA viab count	SNCA expr inhib	GPT2 inh
COc1ccccc1-c1cc(C(=O)NCc2ccccc2Cl)nn2cnnc12	n	n	n
COc1ccc(Nc2ccnc(N3CCN(C(=O)NC4CCCC4)CC3)n2)cc1	n	n	n
Cc1cc(C)cc(-c2ccc(CN3CCCC3C(=O)N3CCCC(C)C3)cc2)c1 (configuration not stated)	n	n	n
COc1cccc2nc(-c3cccs3)nc(NN3C(=O)C=C(C)C3=O)c12	30µM!	u	n
CCOC(=O)c1ccc(N2C(=O)c3n[nH]c(-c4cccs4)c3C2c2ccc(Cl)cc2Cl)cc1 (configuration not stated)	22.4µM	u	x
CC(C)C[C@@H]1N[C@H](C(=O)NCc2cccs2)Cc2c[nH]c3cccc1c23	n	n	u
O=C(/C=C/c1ccc(O)c(O)c1)O[C@H]1[C@H](OC2CCCCC2O)O[C@H](CO)[C@@H](O)[C@@H]1O (some centres not stated)	n	x	4.5µM
Cc1nc(NCCN2CCOC2=O)c2sccc2n1	n	n	n
Cc1nc(NC(=O)N2CCCC2C(N)=O)sc1-c1ccnc(C(C)(C)C(F)(F)F)c1 (configuration not stated)	u	x	n

Screens: PubChem, National Center for Advancing Translational Sciences (NCATS)
